According to PubChem BioAssay (EPA / NIEHS):
Inconclusive results are not listed. Calls of active or inactive are those of the source. The calls were made as follows, unless noted: active = hit-call score of the fitted dose curve at least 0.9, where 1 is the maximum; inconclusive = response in the unintended direction; inactive = score below 0.9.

Key:
[1] = molecular target: Estrogen-related receptor gamma (Homo sapiens) (UniProt P62508); test: ATG_ERRg_TRANS: Attagene TRANS-FACTORIAL HepG2 Assay for human Estrogen-Related Receptor gamma (ERRg) (AID 2282977); details: HepG2 Attagene TRANS reporter, ERRg transactivation;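 also: hits increase reporter signal over DMSO so potencies reflect activators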
How it was run: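 Transfect HepG2 with multiple GAL4-UAS reporter transcription units; dose chemicals 24 h; isolate RNA, reverse-transcribe with oligo(dT), PCR-amplify, label with 6-FAM, digest with HpaI; size fragments by capillary electrophoresis. DMSO serves as negative control.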

[2] = molecular target: Glucocorticoid receptor (Homo sapiens) (UniProt P04150); test: ATG_GR_TRANS: Attagene TRANS-FACTORIAL HepG2 Assay for human Glucocorticoid Receptor (GR) (AID 2282978); details: HepG2 Attagene TRANS GR reporter, mRNA transcription;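 also: activators score as hits since higher reporter transcript over DMSO is fitted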
How it was run: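 Transient MRTU transfection of HepG2 (GAL4-UAS reporters, exogenous NR-GAL4 chimeras), 24 h dosing. Readout: reporter transcript via RT-PCR + capillary electrophoresis fluorescence. Positive direction vs DMSO baseline.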

[3] = molecular target: Bile acid receptor (Homo sapiens) (UniProt Q96RI1); test: ATG_FXR_TRANS: Attagene TRANS-FACTORIAL HepG2 Assay for Farnesoid X Receptor (FXR) (AID 2282979); details: HepG2 Attagene TRANS FXR-GAL4 reporter transcription;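 also: hits raise reporter mRNA above DMSO so AC50 marks FXR activation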
How it was run: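 HepG2 cells were transiently transfected with GAL4-UAS reporters driven by chimeric NR-Gal4 proteins and dosed for 24 h. Reporter mRNA was quantified by RT-PCR, fluorescent labelling, HpaI digestion and capillary electrophoresis, with gain of signal scored versus DMSO.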

[4] = ATG_M_06_TRANS: Attagene TRANS-FACTORIAL HepG2 Assay for M06 Transcription Factor (Internal Marker) (AID 2282983); details: HepG2 Attagene TRANS M06 internal marker reporter
How it was run: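 HepG2 cells transiently transfected with GAL4-UAS multiple reporter units, dosed 24 h. Reporter RNA reverse-transcribed, PCR-amplified, 6-FAM-labeled, HpaI-digested and quantified by capillary electrophoresis; this internal-marker signal fitted upward relative to DMSO.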

[5] = ATG_M_32_TRANS: Attagene TRANS-FACTORIAL HepG2 Assay for M32 Transcription Factor (Internal Marker) (AID 2282984); details: HepG2 Attagene TRANS M32 internal marker reporter;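 also: transcript level of a background control reporter unit measured by RT-PCR and capillary electrophoresis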
How it was run: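 Measures reporter mRNA induction in human HepG2 liver cells after 24 h chemical treatment. Transcripts from transiently transfected GAL4-UAS reporter units are amplified, fluorescently labelled and sized by capillary electrophoresis; gain of signal relative to DMSO.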

[6] = molecular target: Transcriptional activator Myb (Homo sapiens) (UniProt P10242); test: ATG_Myb_CIS: Attagene CIS-FACTORIAL HepG2 Assay for human Myeloblastosis (Myb) Proto-Oncogene Transcription Factor (AID 2282986; active = hit-call score of the fitted dose curve at least 0.9, where 1 is the maximum; inactive = score below 0.9); details: HepG2 Attagene CIS-FACTORIAL Myb reporter transcription; actives raise or lower the signal
How it was run: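 HepG2, transient MRTU transfection (cis-element promoters, endogenous TF activity), 24 h compound exposure. Readout: reporter mRNA via RT-PCR, 6-FAM labeling, HpaI digest, capillary electrophoresis. Gain/loss fit vs DMSO.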

[7] = molecular target: Hepatocyte nuclear factor 4-alpha (Homo sapiens) (UniProt P41235); test: ATG_HNF4a_TRANS: Attagene TRANS-FACTORIAL HepG2 Assay for human Hepatocyte Nuclear Factor 4 alpha (HNF4a) (AID 2282982); details: HepG2 HNF4a transactivation reporter, mRNA readout
How it was run: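 Readout is fluorescent reporter-transcript fragments resolved by capillary electrophoresis after RT-PCR from HepG2 cells dosed for 24 h. Cells carried transfected GAL4-UAS reporter constructs measuring exogenous NR-GAL4 chimera activity; DMSO served as baseline.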

[8] = molecular target: Oxysterols receptor LXR-alpha (Homo sapiens) (UniProt Q13133); test: ATG_LXRa_TRANS: Attagene TRANS-FACTORIAL HepG2 Assay for human Liver X Receptor alpha (LXRa) (AID 2282980); details: HepG2 Attagene TRANS reporter, LXRa transactivation
How it was run: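 HepG2 cells transiently transfected with GAL4-UAS reporter units for chimeric NR-Gal4 proteins, exposed to chemicals for 24 h. Reporter mRNA quantified by RT-PCR and capillary electrophoresis; gain of signal fitted relative to DMSO.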

[9] = molecular target: Oxysterols receptor LXR-beta (Homo sapiens) (UniProt P55055); test: ATG_LXRb_TRANS: Attagene TRANS-FACTORIAL HepG2 Assay for human Liver X Receptor beta (LXRb) (AID 2282981); details: HepG2 Attagene TRANS GAL4-LXRb reporter, mRNA
How it was run: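 Transient transfection HepG2 (multiplexed RTUs, GAL4-UAS); NR-Gal4 chimera; 24 h exposure; RNA → RT-PCR → 6-FAM primer extension → HpaI → CE; increase vs DMSO.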

[10] = molecular target: Nuclear receptor subfamily 4 group A member 2 (Homo sapiens) (UniProt P43354); test: ATG_NURR1_TRANS: Attagene TRANS-FACTORIAL HepG2 Assay for human Nuclear Receptor Related Protein 1 (NURR1) (AID 2282985); details: HepG2 Attagene TRANS reporter, mRNA readout
How it was run: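 Transient transfection of HepG2, human liver cells, with multiple GAL4-UAS reporter transcription units. Cells dosed 24 h, RNA isolated, reverse-transcribed, PCR-amplified, FAM-labelled, HpaI-digested, sized by capillary electrophoresis. DMSO served as negative control.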

Measured: AC50

Sequence of Nuclear receptor subfamily 4 group A member 2 (Homo sapiens) (P43354 whole entry, looked up, the tested form may be a part): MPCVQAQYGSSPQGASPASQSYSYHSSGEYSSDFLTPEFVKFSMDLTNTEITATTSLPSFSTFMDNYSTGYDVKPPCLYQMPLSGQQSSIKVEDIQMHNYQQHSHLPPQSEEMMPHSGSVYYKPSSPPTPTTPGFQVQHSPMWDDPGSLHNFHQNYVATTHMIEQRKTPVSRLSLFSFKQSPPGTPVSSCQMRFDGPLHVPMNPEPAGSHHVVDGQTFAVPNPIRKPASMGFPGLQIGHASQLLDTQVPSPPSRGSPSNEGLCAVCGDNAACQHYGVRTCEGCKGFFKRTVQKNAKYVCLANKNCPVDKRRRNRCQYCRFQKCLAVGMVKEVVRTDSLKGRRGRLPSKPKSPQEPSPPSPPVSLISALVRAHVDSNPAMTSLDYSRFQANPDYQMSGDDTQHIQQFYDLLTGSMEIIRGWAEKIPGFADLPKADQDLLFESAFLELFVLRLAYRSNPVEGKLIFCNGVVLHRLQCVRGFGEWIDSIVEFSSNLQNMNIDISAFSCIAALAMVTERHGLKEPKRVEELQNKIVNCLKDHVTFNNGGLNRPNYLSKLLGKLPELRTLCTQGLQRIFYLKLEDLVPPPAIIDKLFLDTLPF
Sequence of Oxysterols receptor LXR-alpha (Homo sapiens) (Q13133 whole entry, looked up, the tested form may be a part): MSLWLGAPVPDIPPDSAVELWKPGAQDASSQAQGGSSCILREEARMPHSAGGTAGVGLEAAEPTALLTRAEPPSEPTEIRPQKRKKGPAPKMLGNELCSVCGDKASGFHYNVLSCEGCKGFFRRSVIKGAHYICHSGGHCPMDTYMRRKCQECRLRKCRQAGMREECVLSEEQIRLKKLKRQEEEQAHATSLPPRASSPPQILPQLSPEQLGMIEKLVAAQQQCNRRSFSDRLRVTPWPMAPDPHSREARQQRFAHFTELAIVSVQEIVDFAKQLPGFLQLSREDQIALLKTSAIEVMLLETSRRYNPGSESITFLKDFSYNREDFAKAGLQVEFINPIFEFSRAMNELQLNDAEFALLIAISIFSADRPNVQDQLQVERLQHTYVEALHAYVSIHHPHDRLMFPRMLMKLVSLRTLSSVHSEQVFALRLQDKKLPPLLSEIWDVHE
Sequence of Hepatocyte nuclear factor 4-alpha (Homo sapiens) (P41235 whole entry, looked up, the tested form may be a part): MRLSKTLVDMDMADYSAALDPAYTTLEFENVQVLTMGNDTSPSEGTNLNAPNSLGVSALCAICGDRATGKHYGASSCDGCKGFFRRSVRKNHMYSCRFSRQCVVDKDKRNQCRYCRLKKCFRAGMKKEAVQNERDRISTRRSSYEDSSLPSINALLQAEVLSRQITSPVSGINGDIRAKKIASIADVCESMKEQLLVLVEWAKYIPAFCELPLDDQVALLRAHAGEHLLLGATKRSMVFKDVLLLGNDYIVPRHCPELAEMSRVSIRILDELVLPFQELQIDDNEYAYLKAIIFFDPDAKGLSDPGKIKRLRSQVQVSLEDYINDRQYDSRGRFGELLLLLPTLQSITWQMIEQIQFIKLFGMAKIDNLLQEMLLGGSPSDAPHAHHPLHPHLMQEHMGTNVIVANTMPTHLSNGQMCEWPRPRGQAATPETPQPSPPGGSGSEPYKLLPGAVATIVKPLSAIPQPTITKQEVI
Sequence of Bile acid receptor (Homo sapiens) (Q96RI1 whole entry, looked up, the tested form may be a part): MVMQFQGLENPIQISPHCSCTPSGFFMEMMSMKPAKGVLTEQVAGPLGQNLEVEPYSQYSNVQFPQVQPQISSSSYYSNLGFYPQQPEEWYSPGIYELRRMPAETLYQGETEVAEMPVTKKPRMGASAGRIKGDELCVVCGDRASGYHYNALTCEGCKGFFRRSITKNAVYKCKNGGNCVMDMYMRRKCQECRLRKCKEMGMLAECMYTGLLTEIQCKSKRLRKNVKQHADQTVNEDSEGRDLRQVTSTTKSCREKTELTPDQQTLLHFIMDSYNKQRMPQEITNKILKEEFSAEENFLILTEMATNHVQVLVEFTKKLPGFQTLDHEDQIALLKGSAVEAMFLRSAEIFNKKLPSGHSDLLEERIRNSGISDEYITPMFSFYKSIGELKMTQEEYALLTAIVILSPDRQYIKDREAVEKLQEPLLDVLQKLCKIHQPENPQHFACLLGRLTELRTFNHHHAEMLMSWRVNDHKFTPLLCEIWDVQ
Sequence of Glucocorticoid receptor (Homo sapiens) (P04150 whole entry, looked up, the tested form may be a part): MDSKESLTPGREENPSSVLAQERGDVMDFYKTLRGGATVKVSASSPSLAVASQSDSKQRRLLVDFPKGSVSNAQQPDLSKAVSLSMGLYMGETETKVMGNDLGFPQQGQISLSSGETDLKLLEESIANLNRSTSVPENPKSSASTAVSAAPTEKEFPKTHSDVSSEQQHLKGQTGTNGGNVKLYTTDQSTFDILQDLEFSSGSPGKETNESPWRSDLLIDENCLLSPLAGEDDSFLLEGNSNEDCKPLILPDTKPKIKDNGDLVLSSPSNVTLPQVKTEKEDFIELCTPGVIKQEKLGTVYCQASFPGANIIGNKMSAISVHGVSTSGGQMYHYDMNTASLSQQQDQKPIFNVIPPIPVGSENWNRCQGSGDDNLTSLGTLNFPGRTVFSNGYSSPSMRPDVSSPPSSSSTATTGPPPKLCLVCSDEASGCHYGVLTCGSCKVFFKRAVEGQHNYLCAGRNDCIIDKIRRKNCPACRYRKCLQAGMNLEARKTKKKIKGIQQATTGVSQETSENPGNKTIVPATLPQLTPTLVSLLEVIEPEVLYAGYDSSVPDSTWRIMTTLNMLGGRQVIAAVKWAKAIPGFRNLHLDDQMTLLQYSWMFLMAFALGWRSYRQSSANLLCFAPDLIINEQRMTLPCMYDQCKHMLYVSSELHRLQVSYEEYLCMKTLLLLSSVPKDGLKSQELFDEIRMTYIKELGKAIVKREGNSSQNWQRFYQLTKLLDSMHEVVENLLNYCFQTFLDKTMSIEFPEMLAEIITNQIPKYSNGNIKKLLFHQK
Sequence of Estrogen-related receptor gamma (Homo sapiens) (P62508 whole entry, looked up, the tested form may be a part): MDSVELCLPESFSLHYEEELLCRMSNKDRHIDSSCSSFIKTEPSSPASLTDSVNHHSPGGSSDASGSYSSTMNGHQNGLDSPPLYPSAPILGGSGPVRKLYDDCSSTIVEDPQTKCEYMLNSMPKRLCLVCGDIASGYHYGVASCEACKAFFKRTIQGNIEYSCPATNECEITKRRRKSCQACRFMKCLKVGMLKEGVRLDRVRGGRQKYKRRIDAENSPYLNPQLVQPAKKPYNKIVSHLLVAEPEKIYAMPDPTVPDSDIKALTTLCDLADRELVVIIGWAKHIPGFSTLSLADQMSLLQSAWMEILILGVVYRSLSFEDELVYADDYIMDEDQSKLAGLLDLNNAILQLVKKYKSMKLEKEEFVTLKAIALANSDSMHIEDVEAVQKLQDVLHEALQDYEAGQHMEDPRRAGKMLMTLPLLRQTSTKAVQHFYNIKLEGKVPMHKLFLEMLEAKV
Sequence of Oxysterols receptor LXR-beta (Homo sapiens) (P55055 whole entry, looked up, the tested form may be a part): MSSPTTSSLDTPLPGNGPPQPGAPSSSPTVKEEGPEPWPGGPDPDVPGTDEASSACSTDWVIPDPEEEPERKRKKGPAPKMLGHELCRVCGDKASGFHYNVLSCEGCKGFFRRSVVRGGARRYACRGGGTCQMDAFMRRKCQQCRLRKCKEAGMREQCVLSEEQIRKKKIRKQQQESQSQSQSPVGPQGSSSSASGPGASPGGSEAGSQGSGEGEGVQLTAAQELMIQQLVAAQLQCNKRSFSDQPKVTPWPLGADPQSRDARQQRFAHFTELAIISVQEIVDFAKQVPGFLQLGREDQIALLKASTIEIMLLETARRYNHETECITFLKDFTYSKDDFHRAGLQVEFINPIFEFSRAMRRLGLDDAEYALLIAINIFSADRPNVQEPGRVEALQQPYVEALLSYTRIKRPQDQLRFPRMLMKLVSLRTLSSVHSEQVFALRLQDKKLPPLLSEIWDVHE
Sequence of Transcriptional activator Myb (Homo sapiens) (P10242 whole entry, looked up): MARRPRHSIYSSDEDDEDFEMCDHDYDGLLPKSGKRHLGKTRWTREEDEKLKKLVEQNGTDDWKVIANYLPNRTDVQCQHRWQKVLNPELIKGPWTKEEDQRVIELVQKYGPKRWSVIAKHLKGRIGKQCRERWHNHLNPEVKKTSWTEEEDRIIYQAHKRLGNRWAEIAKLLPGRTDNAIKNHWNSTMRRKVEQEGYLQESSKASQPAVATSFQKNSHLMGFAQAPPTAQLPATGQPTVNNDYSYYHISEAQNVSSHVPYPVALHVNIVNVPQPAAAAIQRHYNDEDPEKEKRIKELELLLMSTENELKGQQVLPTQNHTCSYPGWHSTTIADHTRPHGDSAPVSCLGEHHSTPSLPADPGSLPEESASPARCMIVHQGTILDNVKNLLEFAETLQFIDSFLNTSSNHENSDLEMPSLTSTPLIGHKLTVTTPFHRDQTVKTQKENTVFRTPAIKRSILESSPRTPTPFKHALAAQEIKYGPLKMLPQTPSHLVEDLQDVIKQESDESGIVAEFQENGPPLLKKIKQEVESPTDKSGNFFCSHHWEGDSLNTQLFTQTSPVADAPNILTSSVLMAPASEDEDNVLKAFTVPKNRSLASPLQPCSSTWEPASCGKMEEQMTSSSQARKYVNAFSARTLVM

CCCCCCCC/C=C\CCCCCCCC(=O)N(C)CC(=O)O
inactive: [1] | [2] | [3] | [4] | [5] | [6]

CCOC(C=C(C)CCC=C(C)C)OCC
inactive: [1] | [7] | [6]

FC(F)(F)C(F)(F)C(F)(F)C(F)(F)C(F)(F)C(F)(F)C(F)(F)CCI
not listed: [1]
inactive: all other assays above

OCC(O)CC(F)(F)C(F)(F)C(F)(F)C(F)(F)C(F)(F)C(F)(F)C(F)(F)C(F)(F)F (stereo unspecified)
not listed: [2] | [5]
inactive: all other assays above

Oc1ccc2c(c1)CCC2
inactive: [1] | [3] | [9] | [7] | [4] | [6]

CCC(=O)OC(C)c1ccccc1 (stereo unspecified)
not listed: [2] | [8] | [10]
inactive: all other assays above

O=S(=O)(O)c1ccc(Cl)cc1
not listed: [1] | [3]
inactive: all other assays above

CC(C)CCCC(C)CCO (stereo unspecified)
inactive: [2] | [3] | [9] | [6]

Nc1cc([N+](=O)[O-])cc(Cl)c1O
inactive: [2] | [4] | [5] | [6]

CCCCCC/C=C/CCCCCCCC(=O)O
inactive: [2] | [3] | [4] | [5] | [6]

Oc1ccc(C2(c3ccc(O)c(C4CCCCC4)c3)CCCCC2)cc1C1CCCCC1
active: [6] 51.3 µM
inactive: [2] | [3] | [7] | [4] | [5]

OCC(O)CC(F)(F)C(F)(F)C(F)(F)C(F)(F)F (stereo unspecified)
inactive: [2] | [3] | [4] | [6]

CN(C(=O)C(F)(F)C(F)(F)C(F)(F)F)[Si](C)(C)C
inactive: [2] | [3] | [7] | [4] | [6]

CC(C)(C)c1cc(Cc2cc(C(C)(C)C)c(O)c(C(C)(C)C)c2)cc(C(C)(C)C)c1O
inactive: [2] | [3] | [5] | [6]

CC(=O)CCC(C)C
inactive: [2] | [9] | [6]

O=c1cccc[nH]1
inactive: [2] | [9] | [7] | [4] | [10] | [6]

CO[Si](CCCOCC1CO1)(OC)OC (stereo unspecified)
inactive: [2] | [9] | [7] | [10] | [6]

Cc1cc(C)c(O)c(C(C)(C)C)c1
inactive: [2] | [8] | [4] | [5] | [6]

CCCCCCCCCc1ccc(OCCO)cc1
inactive: [2] | [3] | [4]
active: [6] 17.6 µM

O=c1[nH]cccc1O
inactive: [2] | [8] | [9] | [4] | [5] | [6]

CCC/C=C/CO
inactive: [2] | [3] | [7] | [10] | [6]

Cc1cnccn1
inactive: [2] | [8] | [7] | [6]

OCCC(O)CO (stereo unspecified)
inactive: [2] | [3] | [6]

CCN=C1C=CC(=C(c2ccc(N(CC)CC)cc2)c2ccc(N(CC)CC)cc2)c2ccccc21
inactive: [2] | [3] | [7] | [6]

OCCCc1cccnc1
not listed: [1] | [8] | [9]
inactive: all other assays above

CCCCC(CC)COC(=O)c1ccc(N(C)C)cc1 (stereo unspecified)
not listed: [1] | [8] | [9]
inactive: all other assays above

O=S(=O)(O)CCC(F)(F)C(F)(F)C(F)(F)C(F)(F)F
inactive: [2] | [9] | [4] | [6]

OCC1CCCO1 (stereo unspecified)
inactive: [2] | [8] | [9] | [4] | [6]

CCc1cc(Cc2cc(CC)c(N)c(CC)c2)cc(CC)c1N
not listed: [1] | [8] | [9]
inactive: all other assays above

c1ccc(C[P+](c2ccccc2)(c2ccccc2)c2ccccc2)cc1
inactive: [2] | [3] | [9] | [5] | [10] | [6]

Cc1cccc(C)n1
inactive: [2] | [8] | [7] | [4] | [5] | [6]

COC(=O)c1ccc(C=O)cc1
inactive: [2] | [3] | [9] | [5] | [6]

Brc1nc2ccccc2s1
inactive: [2] | [7] | [4] | [5] | [10] | [6]

C=CC(=O)OCCC(F)(F)C(F)(F)C(F)(F)C(F)(F)F
inactive: [2] | [3] | [4] | [5] | [6]

CC(C)=CCCC(C)O (stereo unspecified)
inactive: [2] | [3] | [4] | [6]

OC(O)C(F)(F)C(F)(F)F
inactive: [2] | [3] | [4] | [6]

CSc1ccc(Cl)cc1
inactive: [2] | [3] | [7] | [4] | [6]

CC(=O)c1ccccc1N
inactive: [2] | [7] | [4] | [6]

Cc1cc(=O)[nH]c(C(C)C)n1
not listed: [1] | [3] | [10]
inactive: all other assays above

CCN(CC)c1ccc2c(c1)Oc1cc(N(CC)CC)ccc1C21OC(=O)c2ccccc21
inactive: [2] | [3] | [4] | [6]

CCN=c1cc2oc3cc(NCC)c(C)cc3c(-c3ccccc3C(=O)OCC)c-2cc1C
inactive: [2] | [3] | [4] | [5] | [6]

CCCCCCCCn1sc(Cl)c(Cl)c1=O
inactive: [2] | [9] | [4] | [5] | [10]
active: [6] 20.4 µM

CCCC(=O)OCC(COC(=O)CCC)OC(=O)CCC
inactive: [2] | [3] | [7] | [4] | [6]
